In assay [1] the target is rat Peripheral-type Benzodiazepine Receptor (PBR), Tspo (gene 24230) (UniProt P16257). In words: NVS_MP_rPBR: NovaScreen (NVS) Membrane Protein Assay for rat Peripheral-type Benzodiazepine Receptor (PBR) (AID 2283335). The gist of the method: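 Single-concentration duplicate screening at 25 uM preceded concentration-series retesting of actives. Binding of a specific radioligand to rat kidney membrane PBR was read by filtration radiodetection after 1 h, with plate-wise positive and negative controls.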
Sequence of rat Peripheral-type Benzodiazepine Receptor (PBR), Tspo (gene 24230) (P16257 whole entry, looked up): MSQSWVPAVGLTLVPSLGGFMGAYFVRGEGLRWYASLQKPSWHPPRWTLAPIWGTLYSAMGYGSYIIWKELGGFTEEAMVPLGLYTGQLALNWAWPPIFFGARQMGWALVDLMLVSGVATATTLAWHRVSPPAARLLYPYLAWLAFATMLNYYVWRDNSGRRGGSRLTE

For assay [2], the target named is Small conductance calcium-activated potassium channel protein 1 (Rattus norvegicus) (UniProt P70606). The assay can be described thus: NVS_IC_rKCaCh: NovaScreen (NVS) Ion Channel Assay for rat Potassium Channel, Ca2+ Act., VI (KCaCh) (AID 2283336). The procedure, abridged: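 Filter-based scintillation counting of radioligand bound to rat forebrain membrane preparations, measured 1 h after compound addition. Primary screen used 25 uM in duplicate, with concentration-response follow-up; signal decrease relative to DMSO marks activity.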

Assay [3] in a line: NVS_IC_rCaBTZCHL: NovaScreen (NVS) Ion Channel Assay for Calcium Channel, Type L, Benzothiazepine Site (CaBTZCHL) (AID 2283337). The gist of the method: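 Rat cortical membrane preparation, cell-free. Radioligand displaced by test chemical; 1.5 h incubation; filtration, scintillation count. DMSO = negative control/baseline. Primary: duplicate, 25 uM; secondary: concentration series.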

The subject of assay [4] is guinea pig Histamine Receptor (H2), gene 100729734. In words: NVS_GPCR_gH2: NovaScreen (NVS) G Protein-Coupled Receptor Assay for guinea pig Histamine Receptor (H2) (AID 2283342). The gist of the method: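 Guinea pig striatal membrane preparation with specific radioligand; bound counts measured by filtration and scintillation 1 h post-dosing, DMSO as baseline. Chemicals passing a 25 uM duplicate screen were titrated to a 50 uM maximum.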

The subject of another assay is NCBI gene 100848466. In words: NVS_NR_bPR: NovaScreen (NVS) Nuclear Receptor Binding Assay for bovine Progextron Receptor (PR) (AID 2283343).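 On AC50: actives lower bound radioligand signal below DMSO meaning displacement of the label.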 The procedure, abridged:
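Scintillation counts of bound radioligand were read 18 hours after chemical addition to membranes extracted from bovine uterus. Displacement was scored as loss of signal relative to DMSO controls. Screening began at 25 uM in duplicate.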

In assay [5] the target is bovine Estrogen Receptor (ER), ESR1 (gene 407238) (UniProt P49884). The assay can be described thus: NVS_NR_bER: NovaScreen (NVS) Nuclear Receptor Binding Assay for bovine Estrogen Receptor (ER) (AID 2283345).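 Further: actives lower the bound radioligand count which means they displace the ER ligand.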 The gist of the method:
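Displacement of a radioligand from estrogen receptor in bovine uterine membrane preparations; scintillation signal taken at 18 hours, DMSO as baseline. Single-concentration duplicates (25 uM) preceded concentration-response follow-up of actives.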

For assay [6], the target named is chimpanzee Androgen Receptor (AR), AR (gene 747460) (UniProt O97775). In words: NVS_NR_cAR: NovaScreen (NVS) Nuclear Receptor Binding Assay for chimpanzee Androgen Receptor (AR) (AID 2283346).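 Further: a loss of bound radioligand signal versus DMSO counts as binding.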 The gist of the method: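 Radioligand binding to chimpanzee AR expressed in Sf9/Sf21 cells, cell-free, measured 72 h after dosing by lysate-based scintillation counting. Loss of signal vs DMSO; initial duplicate screen at 25 uM, actives retested in concentration series.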
Sequence of chimpanzee Androgen Receptor (AR), AR (gene 747460) (O97775 whole entry, looked up): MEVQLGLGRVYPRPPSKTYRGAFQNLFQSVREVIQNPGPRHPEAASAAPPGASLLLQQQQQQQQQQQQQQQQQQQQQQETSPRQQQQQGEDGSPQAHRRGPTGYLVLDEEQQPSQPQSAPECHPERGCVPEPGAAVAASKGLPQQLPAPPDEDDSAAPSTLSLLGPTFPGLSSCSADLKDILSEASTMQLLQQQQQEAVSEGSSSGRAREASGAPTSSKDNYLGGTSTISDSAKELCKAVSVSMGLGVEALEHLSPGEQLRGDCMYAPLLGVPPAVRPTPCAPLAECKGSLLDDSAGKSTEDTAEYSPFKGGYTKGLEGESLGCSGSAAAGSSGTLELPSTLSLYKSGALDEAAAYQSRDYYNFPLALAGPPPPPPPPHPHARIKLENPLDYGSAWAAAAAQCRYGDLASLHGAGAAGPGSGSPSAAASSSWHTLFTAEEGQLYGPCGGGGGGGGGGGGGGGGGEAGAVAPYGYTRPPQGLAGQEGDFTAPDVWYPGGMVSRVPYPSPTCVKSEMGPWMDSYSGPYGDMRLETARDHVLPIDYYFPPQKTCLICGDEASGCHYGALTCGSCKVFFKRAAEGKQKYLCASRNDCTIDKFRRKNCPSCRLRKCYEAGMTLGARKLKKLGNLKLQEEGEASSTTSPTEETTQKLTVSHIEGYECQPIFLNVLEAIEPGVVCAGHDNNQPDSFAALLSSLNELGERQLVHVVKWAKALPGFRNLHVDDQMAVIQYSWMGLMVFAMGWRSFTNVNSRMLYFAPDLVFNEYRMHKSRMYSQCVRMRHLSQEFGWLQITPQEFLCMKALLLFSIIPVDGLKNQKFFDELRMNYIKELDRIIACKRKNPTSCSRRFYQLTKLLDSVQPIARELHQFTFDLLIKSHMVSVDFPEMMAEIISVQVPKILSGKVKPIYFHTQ

Assay [7] concerns the target Estrogen receptor (Homo sapiens) (UniProt P03372). In words: NVS_NR_hER: NovaScreen (NVS) Nuclear Receptor Binding Assay for human Estrogen Receptor (ER) (AID 2283348). The procedure, abridged:
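MCF7-derived receptor extract, radiolabelled ligand, competitive displacement. Read: scintillation counts at 18 h. DMSO = negative control/baseline. Primary 25 uM duplicate; follow-up concentration–response.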

Assay [8] shares this target. The assay can be described thus: OT_ER_ERaERa_1440: Odyssey Thera (OT) 24-hour HEK293T Protein-Complementation Assay for Estrogen Receptor-alpha/-alpha Homodimer (AID 2283349).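 Further: hits raise fluorescence above DMSO for agonists and antagonists alike.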 The gist of the method: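 Cells (HEK293T) carrying the fragment-tagged ERα LBD (aa 310-547) pair are treated with chemical for 24 hours. Nuclear and/or cytoplasmic fluorescence is then quantified on a laser scanning cytometer. Activity is scored as signal gain against DMSO.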

For assay [9] the target is unchanged. In words: OT_ER_ERaERa_0480: Odyssey Thera (OT) 8-hour HEK293T Protein-Complementation Assay for Estrogen Receptor-alpha/-alpha Homodimer (AID 2283351).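 Further: rise in fluorescence from reassembled reporter fragments on ERα LBD homodimer in nucleus or whole cell.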 The procedure, abridged: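 Read-out: fluorescence intensity rise relative to DMSO, nuclear for agonists, nuclear plus cytoplasmic for antagonists. Construct is the ERα LBD (aa 310-547) homodimer fragment-complementation pair, stably expressed in HEK293T; exposure 8 h.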

In assay [10] the target is Androgen Receptor/SRC-1 Co-activator, AR (gene 367) (UniProt P10275). The assay can be described thus: OT_AR_ARSRC1_0960: Odyssey Thera (OT) 16-hour HEK293T Protein-Complementation Assay for Androgen Receptor/SRC-1 Co-activator (AID 2283353).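 Further: actives raise the signal above DMSO so potency reflects increased AR and SRC-1 complex.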 The gist of the method: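 Readout: 488 nm nuclear-to-cytoplasmic fluorescence ratio from imaging of at least 400 cells per image, 16 h post-dose. Reporter is Venus YFP complementation between AR and SRC-1 fusions, stably expressed in HEK293T; activity scored upward relative to DMSO.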
Sequence of Androgen Receptor/SRC-1 Co-activator, AR (gene 367) (P10275 whole entry, looked up, the tested form may be a part): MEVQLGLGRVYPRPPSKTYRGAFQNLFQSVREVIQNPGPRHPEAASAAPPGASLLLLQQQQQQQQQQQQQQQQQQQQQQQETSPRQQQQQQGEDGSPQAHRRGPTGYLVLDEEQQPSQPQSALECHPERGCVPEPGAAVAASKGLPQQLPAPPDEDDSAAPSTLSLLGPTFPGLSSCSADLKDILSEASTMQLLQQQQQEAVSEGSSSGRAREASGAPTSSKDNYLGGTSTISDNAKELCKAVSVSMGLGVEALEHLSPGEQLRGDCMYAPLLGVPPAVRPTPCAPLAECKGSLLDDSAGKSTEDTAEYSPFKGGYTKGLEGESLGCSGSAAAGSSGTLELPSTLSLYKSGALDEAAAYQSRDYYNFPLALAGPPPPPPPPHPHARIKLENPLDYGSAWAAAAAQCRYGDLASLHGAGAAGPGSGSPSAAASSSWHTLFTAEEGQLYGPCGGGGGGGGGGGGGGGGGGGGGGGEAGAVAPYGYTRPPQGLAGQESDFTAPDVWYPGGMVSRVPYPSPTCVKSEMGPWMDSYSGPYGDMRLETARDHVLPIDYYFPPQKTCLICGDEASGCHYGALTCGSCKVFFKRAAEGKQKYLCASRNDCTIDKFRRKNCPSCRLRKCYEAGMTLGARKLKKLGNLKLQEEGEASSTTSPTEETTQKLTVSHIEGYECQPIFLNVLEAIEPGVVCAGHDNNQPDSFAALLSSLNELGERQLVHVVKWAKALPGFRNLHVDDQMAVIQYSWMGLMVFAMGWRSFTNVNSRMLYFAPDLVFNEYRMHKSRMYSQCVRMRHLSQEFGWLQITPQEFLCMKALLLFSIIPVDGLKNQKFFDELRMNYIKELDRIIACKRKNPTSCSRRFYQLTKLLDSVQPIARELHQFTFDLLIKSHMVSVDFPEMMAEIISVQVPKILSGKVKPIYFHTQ

The target of assay [11] is Estrogen receptor (Homo sapiens) + Estrogen receptor beta (Homo sapiens) (UniProt P03372+Q92731). In words: OT_ER_ERaERb_1440: Odyssey Thera (OT) 24-hour HEK293T Protein-Complementation Assay for Estrogen Receptor-alpha/-beta Homodimer (AID 2283356).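 Further: heteromer of ER alpha and ER beta binding domains; hits raise reporter fluorescence and both agonists and antagonists give an increase.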 The procedure, abridged: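 Readout: mean fluorescence intensity in nucleus (agonists) or nucleus plus cytoplasm (antagonists), read by laser scanning cytometer after 24 h compound exposure of HEK293T cells carrying ERα/ERβ LBD fragment-complementation constructs; DMSO baseline.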
Sequence of Estrogen receptor (Homo sapiens) + Estrogen receptor beta (Homo sapiens) (P03372 whole entry, looked up, the tested form may be a part): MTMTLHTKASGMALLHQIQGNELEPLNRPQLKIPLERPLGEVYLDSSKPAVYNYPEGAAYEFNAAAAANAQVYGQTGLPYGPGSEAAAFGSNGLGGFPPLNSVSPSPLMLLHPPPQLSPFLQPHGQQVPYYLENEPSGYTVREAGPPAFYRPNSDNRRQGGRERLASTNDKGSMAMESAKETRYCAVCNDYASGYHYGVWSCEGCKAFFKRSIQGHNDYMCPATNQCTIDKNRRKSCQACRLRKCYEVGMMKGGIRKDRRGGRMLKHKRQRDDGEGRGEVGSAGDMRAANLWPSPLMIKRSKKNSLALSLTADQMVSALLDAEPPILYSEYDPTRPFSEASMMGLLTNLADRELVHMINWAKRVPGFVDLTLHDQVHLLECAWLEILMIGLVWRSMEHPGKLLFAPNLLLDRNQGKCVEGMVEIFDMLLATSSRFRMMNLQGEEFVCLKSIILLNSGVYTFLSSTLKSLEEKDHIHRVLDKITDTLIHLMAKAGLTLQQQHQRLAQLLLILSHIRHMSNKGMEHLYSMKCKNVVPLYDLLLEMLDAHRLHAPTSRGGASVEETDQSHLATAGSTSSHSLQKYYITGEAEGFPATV
Sequence of Estrogen receptor (Homo sapiens) + Estrogen receptor beta (Homo sapiens) (Q92731 whole entry, looked up, the tested form may be a part): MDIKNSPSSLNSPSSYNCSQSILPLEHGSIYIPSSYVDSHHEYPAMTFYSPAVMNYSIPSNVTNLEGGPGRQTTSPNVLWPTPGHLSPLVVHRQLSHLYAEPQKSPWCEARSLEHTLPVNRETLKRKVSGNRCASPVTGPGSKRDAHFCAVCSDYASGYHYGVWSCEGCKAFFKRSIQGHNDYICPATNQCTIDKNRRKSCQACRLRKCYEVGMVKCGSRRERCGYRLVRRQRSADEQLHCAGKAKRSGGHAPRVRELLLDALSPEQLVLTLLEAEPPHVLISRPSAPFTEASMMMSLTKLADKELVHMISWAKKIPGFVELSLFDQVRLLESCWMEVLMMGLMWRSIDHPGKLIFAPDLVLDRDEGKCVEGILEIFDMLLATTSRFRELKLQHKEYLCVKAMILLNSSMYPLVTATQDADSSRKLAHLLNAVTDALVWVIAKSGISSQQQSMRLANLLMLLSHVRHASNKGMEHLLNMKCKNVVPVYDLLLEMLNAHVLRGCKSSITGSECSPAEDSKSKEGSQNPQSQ

Assay [12] has as its target Estrogen receptor beta (Homo sapiens) (UniProt Q92731). The assay can be described thus: OT_ER_ERbERb_0480: Odyssey Thera (OT) 8-hour HEK293T Protein-Complementation Assay for Estrogen Receptor-beta/-beta Homodimer (AID 2283357).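 Further: active means signal gain over DMSO baseline.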 The gist of the method: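 Homodimerization of ER-beta LBD measured by protein-fragment complementation in HEK293T; 8 h dosing; fixed, Draq5 counterstain; fluorescence intensity gain over DMSO baseline, positive fitting direction; laser scanning cytometry.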

The target of assay [13] is bovine Gamma-Aminobutyric Acid Type A Receptor Agonist (GABAR Agonist), GABRA1 (gene 780973) (UniProt P08219). In words: NVS_LGIC_bGABAR_Agonist: NovaScreen (NVS) Ligand-Gated Ion Channel Assay for bovine Gamma-Aminobutyric Acid Type A Receptor Agonist (GABAR Agonist) (AID 2283338). The gist of the method:
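Radioligand binding to bovine cerebellar membranes in agonist format, read by filter-based scintillation counting after 1 h. Primary screen in duplicate at 25 uM, with actives followed in concentration series. Gain of signal versus DMSO.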

Assay [14] deals with human Constitutive Androstane Receptor (CAR), NR1I3 (gene 9970) (UniProt Q14994). In words: NVS_NR_hCAR_Antagonist: NovaScreen (NVS) Nuclear Receptor Binding Assay for human Constitutive Androstane Receptor Antagonism (CAR) (AID 2283344). The gist of the method: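 Single 25 uM duplicate primary screen, with concentration-series follow-up on actives. Cell-free binding format run in antagonist mode, TR-FRET signal taken 1 h post-dose; activity is signal loss relative to DMSO.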
Sequence of human Constitutive Androstane Receptor (CAR), NR1I3 (gene 9970) (Q14994 whole entry, looked up): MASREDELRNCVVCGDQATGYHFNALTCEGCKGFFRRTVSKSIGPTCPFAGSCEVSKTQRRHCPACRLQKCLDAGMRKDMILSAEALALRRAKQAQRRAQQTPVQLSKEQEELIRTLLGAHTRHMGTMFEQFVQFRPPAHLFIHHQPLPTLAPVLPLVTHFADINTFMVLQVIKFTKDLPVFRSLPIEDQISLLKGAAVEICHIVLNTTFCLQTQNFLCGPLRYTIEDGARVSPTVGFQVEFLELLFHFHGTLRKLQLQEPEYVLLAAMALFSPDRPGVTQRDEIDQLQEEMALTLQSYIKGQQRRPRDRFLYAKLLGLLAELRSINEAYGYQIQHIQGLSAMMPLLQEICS

Assay [15] concerns the target Bile acid receptor (Homo sapiens) (UniProt Q96RI1). The assay can be described thus: NVS_NR_hFXR_Antagonist: NovaScreen (NVS) Nuclear Receptor Binding Assay for human Farnesoid X Receptor Antagonism (FXR) (AID 2283350). The procedure, abridged: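 Antagonist-format time-resolved FRET binding assay with extracted human receptor protein, read 1 hour after compound addition. Compounds first screened at 25 uM in duplicate, then actives tested in concentration series, with loss of signal relative to DMSO.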

Assay [16] addresses rat Mineralocorticoid Receptor (MR), Nr3c2 (gene 25672) (UniProt P22199). In words: NVS_NR_rMR: NovaScreen (NVS) Nuclear Receptor Binding Assay for rat Mineralocorticoid Receptor (MR) (AID 2283355). The gist of the method:
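Radioligand displacement, scintillation readout; tissue source adrenalectomized rat brain supernatant. Read 24 h post-dose. Screened in duplicate at 25 uM, DMSO negative control, controls on every plate; actives re-run in concentration series.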

Structures are written as SMILES. Values joined by “and” are separate entries in the source; they are usually repeats but may differ in a detail not shown here. Equal values may be shown once. Inconclusive results are not listed. Active and inactive are the calls of the source. How the source made its calls: active means hit-call score of the fitted dose curve at least 0.9, where 1 is the maximum; inconclusive means response in the unintended direction; inactive means score below 0.9.

Sequence of bovine Estrogen Receptor (ER), ESR1 (gene 407238) (P49884 whole entry, looked up): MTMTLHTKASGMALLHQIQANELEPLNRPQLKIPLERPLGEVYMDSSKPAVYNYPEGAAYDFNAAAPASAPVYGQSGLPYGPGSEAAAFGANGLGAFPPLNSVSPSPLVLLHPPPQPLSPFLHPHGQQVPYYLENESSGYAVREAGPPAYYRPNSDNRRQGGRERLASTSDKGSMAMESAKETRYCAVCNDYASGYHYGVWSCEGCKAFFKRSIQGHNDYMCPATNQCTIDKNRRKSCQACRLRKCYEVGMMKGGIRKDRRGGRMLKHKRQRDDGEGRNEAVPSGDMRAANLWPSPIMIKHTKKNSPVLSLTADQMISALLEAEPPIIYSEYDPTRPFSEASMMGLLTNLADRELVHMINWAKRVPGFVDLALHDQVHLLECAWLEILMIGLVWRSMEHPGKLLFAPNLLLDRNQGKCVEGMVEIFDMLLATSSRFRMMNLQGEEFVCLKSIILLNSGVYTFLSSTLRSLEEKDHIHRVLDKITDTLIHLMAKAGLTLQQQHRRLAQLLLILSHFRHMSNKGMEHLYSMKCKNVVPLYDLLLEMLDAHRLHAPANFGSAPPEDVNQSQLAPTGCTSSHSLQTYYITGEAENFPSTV
Sequence of Estrogen receptor beta (Homo sapiens) (Q92731 whole entry, looked up, the tested form may be a part): as the sequence (Q92731 whole entry, looked up, the tested form may be a part) above
Sequence of Estrogen receptor (Homo sapiens) (P03372 whole entry, looked up): as the sequence (P03372 whole entry, looked up, the tested form may be a part) above
Sequence of Bile acid receptor (Homo sapiens) (Q96RI1 whole entry, looked up): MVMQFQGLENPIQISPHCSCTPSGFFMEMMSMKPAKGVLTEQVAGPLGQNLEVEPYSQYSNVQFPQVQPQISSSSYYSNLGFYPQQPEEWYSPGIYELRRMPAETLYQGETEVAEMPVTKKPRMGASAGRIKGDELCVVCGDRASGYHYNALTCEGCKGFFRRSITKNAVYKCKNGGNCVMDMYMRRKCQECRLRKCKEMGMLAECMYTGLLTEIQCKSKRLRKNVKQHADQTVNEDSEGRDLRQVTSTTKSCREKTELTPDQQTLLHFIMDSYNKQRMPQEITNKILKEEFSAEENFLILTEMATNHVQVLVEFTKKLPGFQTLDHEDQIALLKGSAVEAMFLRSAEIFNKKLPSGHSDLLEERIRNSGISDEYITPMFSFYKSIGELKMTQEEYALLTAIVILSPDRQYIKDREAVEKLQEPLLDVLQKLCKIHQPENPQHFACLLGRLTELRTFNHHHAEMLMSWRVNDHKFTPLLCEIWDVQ

What is called AC50 is the midpoint of the concentration-response curve, whichever way the signal moves. With `CCN(Cc1cccnc1)C(=O)c1cccc(Cl)c1[C@]1(C)C(=O)N(Cc2ccc(OC)cc2OC)c2ccc(Cl)cc21`, the AC50 in [1] was 1.69 µM (active); in assay [3], 12.6 µM (active); in assay [4] it was 1.12 µM (active); in the assay on NCBI gene 100848466, 2.77 µM (active); in [6], 18.3 µM (active); in assay [7], 7.99 µM (active). In addition, in [10], the AC50 was 2.59 µM (active). Also, the outcome in assay [2], in [5], in [8], in assay [9], in [11] and in assay [12] was inactive.

Consider `CCN(CC)C(=O)c1cc(S(=O)(=O)Cc2ccccc2)c(N2CCC(c3ccccc3)CC2)cc1N(CC)CCN(C)C`, for which the concentration at half-maximal activity (AC50) in [3] was 0.214 µM (active); in [4] it was 2.84 µM (active); in assay [6], 12.6 µM (active); in assay [15] it was 10.1 µM (active). For the same compound, the compound was called inactive in [13], in assay [14], in assay [8], in assay [9] and in assay [12].

Turning to `CCCCCCCCOC(=O)c1cc(O)c(O)c(O)c1`, the AC50 in [1] was 2.82 µM (active); in assay [5], 36.7 µM (active); in assay [8], 14.4 µM (active); in [9] it was 12.1 µM (active); in [11] it was 13 µM (active); in assay [12], 12.4 µM (active). Also, the outcome (in the assay with NCBI gene 100848466; in assay [7]) was inactive.

`COc1cccc([C@H](O)C2CCN(CCc3ccc(F)cc3)CC2)c1OC`: the AC50 in assay [3] is 1.35 µM (active); in [4], 13.1 µM (active). Further, the outcome in assay [8], in assay [9], in [11] and in assay [12] was inactive.

Regarding `CN(C[C@@H](CC[N+]12CCC(C3CCCCC3)(CC1)CC2)c1ccc(Cl)c(Cl)c1)C(=O)c1cc(C(F)(F)F)cc(C(F)(F)F)c1`, the AC50 in assay [1] is 2.4 µM (active); in assay [3], 1.48 µM (active); in the assay with NCBI gene 100848466, 41.5 µM (active); in assay [7], 33 µM (active); in assay [10], 21.3 µM (active). For the same compound, the compound was classed as inactive in [8] and in [9].

In the case of `CC(C)(O)c1ccc(CNC(=O)c2cccnc2Oc2ccc3nonc3c2)cc1`, in [1], the AC50 was 7.64 µM (active). Moreover, the compound was classed as inactive in assay [7], in assay [8], in assay [9], in assay [11] and in assay [12].

Turning to `CCCCCCCC[Si](OCC)(OCC)OCC`, in assay [12], the compound was called inactive.

With `CC1(C)NC(=O)N(c2ccc([N+](=O)[O-])c(C(F)(F)F)c2)C1=O`, in assay [6], the AC50 was 1.06 µM (active) and 136 nM (active). In addition, the result in [12] was inactive.

With `Oc1ccc2ccccc2c1`, the call in [10] was inactive. Besides, in assay [12], the AC50 was 37.7 µM (active).

As to `CCCCCCCCCCCO`, the compound was classed as inactive in assay [5], in assay [7], in assay [8], in assay [9], in assay [11] and in assay [12].

Turning to `O=c1ccc2ccccc2o1`, the call in assay [8], in assay [9], in assay [11] and in assay [12] was inactive.

Turning to `O=C(Nc1ccc(Cl)cc1)Nc1ccc(Cl)c(Cl)c1`, the compound was called inactive in [5], in [7], in assay [8], in assay [15], in assay [9] and in assay [11]. Moreover, in assay [12], the call was inactive. Further, the AC50 in assay [10] is 4.86 µM (active).

Regarding `O=C1CCC(C2CCCCC2)CC1`, the compound was called inactive in assay [6] and in assay [12].

For `CN1C(=O)CC[C@H]1c1cccnc1`, the compound was classed as inactive in assay [12].

Take `Cc1cn([C@H]2C[C@H](N=[N+]=[N-])[C@@H](CO)O2)c(=O)[nH]c1=O`: the call in assay [8] was inactive.

Consider `c1ccc2n[nH]nc2c1`, for which the compound was classed as inactive in [12].

For the compound `O=CCCCC=O`, the compound was called inactive in assay [5], in assay [8], in assay [9] and in [16].

With `CCCC(=O)OCCC(C)C`, the compound was called inactive in [8], in assay [9] and in [10].

For `O=C=NCCCCCCN=C=O`, the call in assay [8], in [9] and in assay [11] was inactive.

Regarding `CO[C@H]1/C=C/O[C@@]2(C)Oc3c(C)c(O)c4c(O)c(c(/C=N/N5CCN(C)CC5)c(O)c4c3C2=O)NC(=O)/C(C)=C\C=C\[C@H](C)[C@H](O)[C@@H](C)[C@@H](O)[C@@H](C)[C@H](OC(C)=O)[C@@H]1C`, in assay [12], the call was inactive.

Take `OCCO`: the result in assay [8], in [9] and in [10] was inactive.

As to `CC1=CC(=O)/C(=C(/C)O)C(=O)O1`, the outcome in assay [14], in [8], in [9], in assay [11] and in [12] was inactive.

(Values after PubChem BioAssay (EPA / NIEHS).)
